In the library only some 4.1% were active in any assay of this set; here they are far more common.
DAX1 inh-1 = DAX1 (NR0B1) inhibition, primary screen; HEK293T StAR-luciferase reporter, SF-1/DAX-1 repression relief; inhibition, % at 6.8 µM; actives 1.1% (n = 370,000);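 active = inhibition above the mean over all tested compounds plus 3 SD, cut at about 3.6% in these data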;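 note: 0% = DAX-1 cells with DMSO and 100% = cells lacking DAX-1 with DMSO; higher inhibition means more luminescence from relief of DAX-1 repression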
DAX1 inh-2 = NR0B1 (DAX1) inhibition. P51843. HEK293 Gal4-DAX1 luciferase reporter, luminescence. inhibition, % at 6.75 µM. actives 0.99% (n = 340,000). AID 504766;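 active = inhibition above the mean over all tested compounds plus 3 SD, cut at about 4.2% in these data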;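 note: 0% = DAX1-transfected cells with DMSO and 100% = empty-vector control cells with DMSO; inhibition shows as a rise in luminescence from relieved DAX1 repression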
hcDAF-12 act = activates DAF-12 receptor from parasite H. contortus | HEK293 hcDAF-12 lit1-tk-luc reporter, luminescence; 0% DMSO, 100% Δ7-dafachronic acid | activation, % at 6.8 µM | actives 1.4% (n = 370,000) | AID 652067;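 active = activation above the mean of all tested compounds plus 3 SD, cut at about 5.5% in these data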;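 note: 100% = response to 3 µM Δ7-dafachronic acid high control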
ssDAF12 agonist = activators of S. stercoralis DAF-12 nuclear receptor; HEK293 ssDAF-12/GRIP1 lit1-tk-luc reporter, luminescence; % of 3 µM dafachronic acid response; actives 1% (n = 370,000); AID 652126; activation, % at 6.8 µM;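 active = activation above the mean over all tested compounds plus 3 SD, cut at about 0.9% in these data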;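 note: 0% = DMSO-only wells and 100% = 3 µM delta7-dafachronic acid wells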
hgDAF12 agonist = activates the H. glycines DAF-12 receptor ligand-binding domain; activation, % at 6.8 µM; actives 1.8% (n = 370,000); HEK293 GAL4-hgDAF12 UAS-luciferase reporter, agonist luminescence; normalized to butyrate control;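 active = activation above a cutoff set at the mean of all screened compounds plus 3 SD, cut at about 10% in these data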;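 note: 0% = DMSO wells and 100% = sodium butyrate wells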
hgDAF12 conf = hgDAF-12 agonism, confirmation assay | shares compounds with hgDAF12 agonist | HEK293 GAL4-hgDAF12 luciferase reporter, agonist mode; percent of butyrate response | activation, % at 6.8 µM | actives 80% (n = 3,300);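 active = mean activation over triplicate wells above the hit cutoff derived from the earlier primary screen, cut at about 11% in these data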;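 note: 0% = DMSO low control and 100% = 2 mM sodium butyrate high control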
LXRb DAF12 ctr = activates human LXR-beta, counter-screen for DAF-12 agonists; shares compounds with hgDAF12 agonist; HEK293 Gal4-LXR luciferase reporter, 24 h; activation, % at 6.8 µM; 3,300 tested, under 10 active;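 active = mean activation of the triplicate above a set limit carried over from the primary screen, none filed active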
Target sequence (P55055 whole entry, looked up, the tested form may be a part): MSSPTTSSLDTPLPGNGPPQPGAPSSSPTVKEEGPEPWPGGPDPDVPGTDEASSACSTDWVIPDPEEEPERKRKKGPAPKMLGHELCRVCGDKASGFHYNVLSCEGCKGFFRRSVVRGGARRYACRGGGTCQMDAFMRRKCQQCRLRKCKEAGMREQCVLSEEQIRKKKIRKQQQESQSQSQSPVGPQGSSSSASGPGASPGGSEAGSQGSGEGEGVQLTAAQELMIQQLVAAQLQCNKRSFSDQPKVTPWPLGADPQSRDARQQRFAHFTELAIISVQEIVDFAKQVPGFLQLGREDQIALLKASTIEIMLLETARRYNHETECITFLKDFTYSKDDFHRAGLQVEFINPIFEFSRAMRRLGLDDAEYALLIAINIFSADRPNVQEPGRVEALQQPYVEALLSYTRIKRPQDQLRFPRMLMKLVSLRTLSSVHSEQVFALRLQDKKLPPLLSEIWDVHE
* = called active by the depositor.

Screening CN=c1scc(-c2cccs2)n1/N=C/c1ccc(O)c(O)c1O returned DAX1 inh-1 3, DAX1 inh-2 -1, hcDAF-12 act 6.1*, ssDAF12 agonist 0, hgDAF12 agonist 14*, hgDAF12 conf 11* and LXRb DAF12 ctr 1.
For Fc1ccc(/C=N/Nc2nccnc2Cl)cc1 the results were DAX1 inh-1 1, DAX1 inh-2 6.1*, hcDAF-12 act 4, ssDAF12 agonist 0, hgDAF12 agonist 14*, hgDAF12 conf 6 and LXRb DAF12 ctr 0.
Cc1cccc(S(=O)(=O)Nc2ccc(-c3cn4ccccc4n3)cc2)c1 was read as DAX1 inh-1 -1, DAX1 inh-2 -1, hcDAF-12 act -1, ssDAF12 agonist -2 and hgDAF12 agonist 1.
For CCOC(=O)[C@]12CCCC=C1N(Cc1cccc3ccccc13)C(=O)[C@H](CC(=O)N1CCN(C(=O)c3ccco3)CC1)C2 the results were DAX1 inh-1 -1, hcDAF-12 act -3, ssDAF12 agonist -1 and hgDAF12 agonist -4.
Screening Cc1ccccc1NC(=O)c1ccc2c(c1)OCCO2 returned DAX1 inh-1 1, DAX1 inh-2 0, hcDAF-12 act 2, ssDAF12 agonist -1 and hgDAF12 agonist 6.
`CN(C)c1ccc(/C=C/C(=O)c2ccc(O)cc2)cc1` gave DAX1 inh-1 3.7*, DAX1 inh-2 5.5*, hcDAF-12 act 4, ssDAF12 agonist 0, hgDAF12 agonist 19*, hgDAF12 conf 14* and LXRb DAF12 ctr 1.
For CC1=CC(=C2C(=O)c3ccccc3C2=O)C=C(C)N1Cc1ccco1 the results were DAX1 inh-1 3, DAX1 inh-2 2, hcDAF-12 act 3, ssDAF12 agonist 0, hgDAF12 agonist 16*, hgDAF12 conf 13* and LXRb DAF12 ctr 1.
Screening Clc1ccc(-c2cc3nc(NCc4cccc(Cl)c4)ccn3n2)cc1 returned DAX1 inh-1 3.9*, hcDAF-12 act 4, ssDAF12 agonist 0, hgDAF12 agonist 14*, hgDAF12 conf 17* and LXRb DAF12 ctr 1.
`N#C/C(=C\c1ccccc1)C(=O)Nc1ccccn1` gave DAX1 inh-1 0, DAX1 inh-2 1, hcDAF-12 act 0, ssDAF12 agonist -1 and hgDAF12 agonist 2.
COCC1CCN(C(=O)C2CCC(=O)N(C3CCCC3)C2)CC1 (centres undefined) was read as DAX1 inh-1 0, DAX1 inh-2 0, hcDAF-12 act 4, ssDAF12 agonist 0 and hgDAF12 agonist 4.
Screening COC(=O)C[C@H]1CC[C@@H]2[C@@H](COc3ccc(NC(=O)Nc4ccccc4OC)cc3C(=O)N2C)O1 returned DAX1 inh-1 0, hcDAF-12 act -3, ssDAF12 agonist -1 and hgDAF12 agonist 0.
S=c1[nH]nc(-c2cc(-c3ccccc3)n[nH]2)n1N=Cc1c[nH]c2ccccc12 was read as DAX1 inh-1 -1, hcDAF-12 act -2, ssDAF12 agonist -2 and hgDAF12 agonist 0.
`Fc1ccc(Nc2nc3ccccc3s2)cc1` gave DAX1 inh-1 3, DAX1 inh-2 3, hcDAF-12 act 5, ssDAF12 agonist 0, hgDAF12 agonist 26*, hgDAF12 conf 12* and LXRb DAF12 ctr 0.
For Cc1nc2ccccn2c1C(=O)N/N=C/c1ccc2c(c1)OCO2 the results were DAX1 inh-1 1, DAX1 inh-2 2, hcDAF-12 act 1, ssDAF12 agonist -1 and hgDAF12 agonist 2.
COC(=O)[C@]12C[C@H](CC(=O)NCC34CC5CC(CC(C5)C3)C4)C(=O)N(CCc3ccc(OC)c(OC)c3)C1=C[C@H](C1CCCC1)O[C@@H]2C was read as DAX1 inh-1 -2, hcDAF-12 act -2, ssDAF12 agonist -1 and hgDAF12 agonist -5.
For CCc1ccc(C(=O)Nc2cc(C)ccc2F)s1 the results were DAX1 inh-1 1, DAX1 inh-2 1, hcDAF-12 act 4, ssDAF12 agonist 0, hgDAF12 agonist 16*, hgDAF12 conf 7 and LXRb DAF12 ctr 0.
`CC(C)(C)C(=O)NC1CC2CCCC(C1)N2C(=O)Nc1ccccc1` (centres undefined) gave DAX1 inh-1 0, DAX1 inh-2 0, hcDAF-12 act -2, ssDAF12 agonist -1 and hgDAF12 agonist -1.
`CCCCc1ccc2nc(NC(=O)c3cccs3)sc2c1` gave hcDAF-12 act 6.1*, ssDAF12 agonist 2.5*, hgDAF12 agonist 27*, hgDAF12 conf 20* and LXRb DAF12 ctr 1.
`O=C(CC(=O)c1cccs1)c1ccncc1` gave DAX1 inh-1 3.7*, DAX1 inh-2 3, hcDAF-12 act 5, ssDAF12 agonist 0, hgDAF12 agonist 25*, hgDAF12 conf 4 and LXRb DAF12 ctr 0.
N#Cc1c(NC(=O)c2cccnc2)sc2c1CCC2 was read as DAX1 inh-1 0, DAX1 inh-2 -1, hcDAF-12 act 0, ssDAF12 agonist -1 and hgDAF12 agonist 6.
CNc1cccc(-c2cccc(O)c2)n1 was read as DAX1 inh-1 2, hcDAF-12 act 0, ssDAF12 agonist -1, hgDAF12 agonist 17*, hgDAF12 conf 9 and LXRb DAF12 ctr 0.
C=CCN1C(=O)[C@@H](CC(=O)N2CCSCC2)[C@]2(C(=O)OC)CCCCC=C12 was read as DAX1 inh-1 0, hcDAF-12 act 1, ssDAF12 agonist -2, hgDAF12 agonist 17*, hgDAF12 conf 0 and LXRb DAF12 ctr 0.
`CC(COc1ccccc1)CN1CCC(C(O)(c2ccccc2)c2ccccc2)CC1` (centres undefined) gave DAX1 inh-1 -1, hcDAF-12 act -3, ssDAF12 agonist -2 and hgDAF12 agonist -3.
O=C(COc1ccc2c(c1)CCC2)NCc1ccccc1 was read as DAX1 inh-1 -1, DAX1 inh-2 -1, hcDAF-12 act -2, ssDAF12 agonist -2 and hgDAF12 agonist -1.
`O=C(N/N=C/c1ccccc1)c1n[nH]c2c1CCCC2` gave DAX1 inh-1 3, DAX1 inh-2 -1, hcDAF-12 act 2, ssDAF12 agonist 1.1*, hgDAF12 agonist 17*, hgDAF12 conf 16* and LXRb DAF12 ctr 1.
For CCOc1ccc(N2CC(C(=O)NCCN3C(=O)S/C(=C/c4cccnc4)C3=O)CC2=O)cc1 (centres undefined) the results were DAX1 inh-1 -1, DAX1 inh-2 1, hcDAF-12 act -1, ssDAF12 agonist -1 and hgDAF12 agonist 4.
CCN(CC)c1ccc(NC(=S)NC(=O)c2ccco2)cc1 was read as DAX1 inh-1 3, DAX1 inh-2 0, hcDAF-12 act 0, ssDAF12 agonist -2, hgDAF12 agonist 16*, hgDAF12 conf 6 and LXRb DAF12 ctr 0.
